Whole data set: some 18,000 sequences, median “log2 normalized intensity” near 0.36, cut for the highest 2% near 7.3. The full list was thinned out, with the highest values kept by preference.

The values below come from publication PMC10726135, “HNF4α isoforms regulate the circadian balance between carbohydrate and lipid metabolism in the liver”.

The target in the assay is T1, HNF4alpha8 (COS-7 nuclear extract) (Homo sapiens, UniProt P41235-5 1-452).
T1 sequence: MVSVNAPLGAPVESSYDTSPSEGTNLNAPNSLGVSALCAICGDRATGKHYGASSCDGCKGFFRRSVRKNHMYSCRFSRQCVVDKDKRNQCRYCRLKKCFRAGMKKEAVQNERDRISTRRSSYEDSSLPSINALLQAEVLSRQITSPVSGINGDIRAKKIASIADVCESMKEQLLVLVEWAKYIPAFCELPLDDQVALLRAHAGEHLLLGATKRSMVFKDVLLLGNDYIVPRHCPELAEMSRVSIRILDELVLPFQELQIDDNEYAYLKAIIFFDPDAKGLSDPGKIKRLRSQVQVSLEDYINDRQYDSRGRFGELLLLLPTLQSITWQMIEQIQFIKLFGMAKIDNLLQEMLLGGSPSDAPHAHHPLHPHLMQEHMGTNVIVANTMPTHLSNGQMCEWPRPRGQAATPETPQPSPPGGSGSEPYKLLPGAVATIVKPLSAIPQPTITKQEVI
The assay is described as follows: protein-binding microarray; COS-7 nuclear extract on double-stranded Agilent 4x180k PBM; binding buffer, salt, pH and temperature not given in the material; high values mean tight binding. The settings on record: chain copies: 2; label: 3' end of strand 1 on the slide; dsDNA, one strand shown. In a few lines:
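Nuclear extracts came from COS-7 cells transiently transfected by CaPO4 with a human HNF4α isoform expression vector. They were applied to a custom Agilent SurePrint G3 4x180k array of ~60-nt oligonucleotides, made double-stranded, with ~44,000 test sequences spotted in quadruplicate. Bound HNF4α was imaged at 2-µm resolution on an Agilent G2565CA scanner. Binding signal was taken as background-corrected, normalized gProcessedSignal from Agilent software.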
On to “ACTAAAGGTTAAACATGTACTCTGTACTCCGCCTAGGGAGATTAGAGTATCGGTCGA”, for which the binding signal amounted to 3.43 log2 normalized intensity.

“TTCATCCCCACCCCCACTGCCTGACCCCAAGCCTAGGGAGATTAGAGTATCGGTCGA”: the binding signal is 7.49 log2 normalized intensity.

As to “ATTCACATCTCCAGTTCCAAAGTCCAGGTGGCCTAGGGAGATTAGAGTATCGGTCGA”, the binding signal was determined as 6.55 log2 normalized intensity.

Regarding “GAATGACTTTGGGGAAATGACCTTTGTCCAGCCTAGGGAGATTAGAGTATCGGTCGA”, the binding signal was determined as 9.48 log2 normalized intensity.

Regarding “AAACAGAGGCTGAAATGGTTACAAAGGTCAGCCTAGGGAGATTAGAGTATCGGTCGA”, the binding signal was 5.42 log2 normalized intensity.

For “ACCCACCCACCTATGTCCTTATCCTCATTGGCCTAGGGAGATTAGAGTATCGGTCGA”, the binding signal was found to be 0.831 log2 normalized intensity.

For the sequence “ACTGACCTTTGAGAGTCAACACTGAAATAGGCCTAGGGAGATTAGAGTATCGGTCGA”, the binding signal was determined as 2.06 log2 normalized intensity.

For “GGAGGACTTTGGAATGGCAGTGCTTGTCCAGCCTAGGGAGATTAGAGTATCGGTCGA”, the binding signal was found to be 2.52 log2 normalized intensity.

Take “TCTGATGCCATGATAAGCAGTGTGGACTTTGCCTAGGGAGATTAGAGTATCGGTCGA”: the binding signal is 7.54 log2 normalized intensity.

For the sequence “ATGACCTTTACCCCCATTTGGTAATGGGCCGCCTAGGGAGATTAGAGTATCGGTCGA”, the binding signal is 5.46 log2 normalized intensity.

In the case of “TGACCTTGCAGTGGCAAGGCAAAAGAGACAGCCTAGGGAGATTAGAGTATCGGTCGA”, the binding signal came out at 0.892 log2 normalized intensity.

Regarding “CATTGACTTTGCCTTTTGGCTAAAGTCCAAGCCTAGGGAGATTAGAGTATCGGTCGA”, the binding signal came out at 4.75 log2 normalized intensity.

As to “CCACACAGCACGTAATAGTTCATGAAATGGGCCTAGGGAGATTAGAGTATCGGTCGA”, the binding signal worked out at 0.614 log2 normalized intensity.

On to “GGCCAGATAAAGCAGGTTGTACCTTGACCCGCCTAGGGAGATTAGAGTATCGGTCGA”, for which the binding signal stood at 9.73 log2 normalized intensity.

Turning to “TGTCACACTGGCCTTTGCCCTCGCTGGCGGGCCTAGGGAGATTAGAGTATCGGTCGA”, the binding signal came to 5.25 log2 normalized intensity.

For “ATTGTGATTCCTGTGATACCTTCTTTGCCTGCCTAGGGAGATTAGAGTATCGGTCGA”, the binding signal is 0.781 log2 normalized intensity.

For the sequence “TTTTCAACATATACTTTGAACTTGTTTTTTGCCTAGGGAGATTAGAGTATCGGTCGA”, the binding signal is 2.56 log2 normalized intensity.

Turning to “GGTGGACTTTGGCCGTGAAGCCGTCCTGTCGCCTAGGGAGATTAGAGTATCGGTCGA”, the binding signal came to 5.87 log2 normalized intensity.

As for “TTTATTTGAAGAAATGGTGGACTTTGTAGCGCCTAGGGAGATTAGAGTATCGGTCGA”, the binding signal stood at 6.52 log2 normalized intensity.

Consider “TCTGATACATTGGACAACTGTACTTTGGACGCCTAGGGAGATTAGAGTATCGGTCGA”, for which the binding signal is 8.02 log2 normalized intensity.

For the sequence “CCTTGACCCTTCCTCCCATTTGCTGCTCTAGCCTAGGGAGATTAGAGTATCGGTCGA”, the binding signal turned out to be 1.81 log2 normalized intensity.

Take “AGCTACTAGCAAATCTGCCCAACCTTTGCCGCCTAGGGAGATTAGAGTATCGGTCGA”: the binding signal amounted to 2.1 log2 normalized intensity.

Consider “GATAACATCTGGACTTTACACAGACCTTTAGCCTAGGGAGATTAGAGTATCGGTCGA”, for which the binding signal is 4.07 log2 normalized intensity.

As for “CTGGCAGCACCTGAAGAATTTGGACTTTGCGCCTAGGGAGATTAGAGTATCGGTCGA”, the binding signal turned out to be 8.33 log2 normalized intensity.

As to “TTGCCATGACCTTTGAAGCCCAGAACACTCGCCTAGGGAGATTAGAGTATCGGTCGA”, the binding signal turned out to be 4.51 log2 normalized intensity.

For the sequence “GGATTATGGAGATGGAGATGGCCTGGAGGTGCCTAGGGAGATTAGAGTATCGGTCGA”, the binding signal was 0.909 log2 normalized intensity.

For the sequence “CACCTTTGGATCCAGCTCCTGATGTTTGGTGCCTAGGGAGATTAGAGTATCGGTCGA”, the binding signal came out at 2.43 log2 normalized intensity.

As for “TTTGACATCACCTAACTTGTGGCTGGGTGAGCCTAGGGAGATTAGAGTATCGGTCGA”, the binding signal was found to be 1.15 log2 normalized intensity.

Turning to “CTGCTTTTGGAATTTGACCTCATTTGCTCCGCCTAGGGAGATTAGAGTATCGGTCGA”, the binding signal was determined as 6.52 log2 normalized intensity.

As to “CAGTTGACCTTTGAACACCACAAGTTTGAAGCCTAGGGAGATTAGAGTATCGGTCGA”, the binding signal amounted to 6.74 log2 normalized intensity.

Consider “TTAATACTTTGGAACTCAGTTAATGTACAGGCCTAGGGAGATTAGAGTATCGGTCGA”, for which the binding signal was 1.59 log2 normalized intensity.

Regarding “CTTGGGGGAGGAGGGCAACCTTTGAACTGGGCCTAGGGAGATTAGAGTATCGGTCGA”, the binding signal turned out to be 6.02 log2 normalized intensity.

As for “TTGCTTAAGCATAGCAAAAGTGACCTTTGCGCCTAGGGAGATTAGAGTATCGGTCGA”, the binding signal stood at 9.23 log2 normalized intensity.

As to “CAGGTATTTGCTCTGTGATAGCCTTTTACCGCCTAGGGAGATTAGAGTATCGGTCGA”, the binding signal came out at 1.5 log2 normalized intensity.

As for “TCTCGGTCAAACCTTTGACCCTTTATAATCGCCTAGGGAGATTAGAGTATCGGTCGA”, the binding signal is 6.91 log2 normalized intensity.

With “ACAAGGAGTCTCCACTATGACCTGTGCTTTGCCTAGGGAGATTAGAGTATCGGTCGA”, the binding signal amounted to 2.18 log2 normalized intensity.

As for “GAACATGGACTTTGAACCTCTCTTCTTTTTGCCTAGGGAGATTAGAGTATCGGTCGA”, the binding signal came out at 7.93 log2 normalized intensity.

For “ATTTGGACTTTTACTCTTAGAGATAATGGGGCCTAGGGAGATTAGAGTATCGGTCGA”, the binding signal was determined as 2.47 log2 normalized intensity.

As to “GCTGACCTTTGGTCTAAACCTACTTAGATCGCCTAGGGAGATTAGAGTATCGGTCGA”, the binding signal stood at 4.73 log2 normalized intensity.

With “TTTTTTTTTTGAGATGGAATCTTGCCCTGTGCCTAGGGAGATTAGAGTATCGGTCGA”, the binding signal was 3.54 log2 normalized intensity.

On to “AAAAGTGACCTTTGCTCCAGTTCCCAATAAGCCTAGGGAGATTAGAGTATCGGTCGA”, for which the binding signal was 7.02 log2 normalized intensity.

For the sequence “TCTGGGATGTTGGGAGGAGTGGACTTTGATGCCTAGGGAGATTAGAGTATCGGTCGA”, the binding signal is 6.84 log2 normalized intensity.

Take “AGATTTGAATATGTACATGGACTTTGAACCGCCTAGGGAGATTAGAGTATCGGTCGA”: the binding signal was 10.6 log2 normalized intensity.

As to “TATATTCAACCCCCACTTCCTGACTTGGCCGCCTAGGGAGATTAGAGTATCGGTCGA”, the binding signal is 3.85 log2 normalized intensity.

Turning to “AGTGGTTTCAAGGTGACCCCACGGAGCTGCGCCTAGGGAGATTAGAGTATCGGTCGA”, the binding signal came out at 3 log2 normalized intensity.

In the case of “TTCCCCAGTGAGGATGTGTGCTCGAGGTGGGCCTAGGGAGATTAGAGTATCGGTCGA”, the binding signal is 1.11 log2 normalized intensity.
